Mtb UGM inh: blocks M. tuberculosis UGM enzyme; 0.06% of 320,000 active; purified UGM, fluorescence polarization probe displacement; AID 504406; inhibition, % at 10 µM; in the data active = inhibition above about 10%, passing the limit was not always enough
GDH-TPI counter-1: counter-screen for M. tuberculosis FBA inhibitors: GDH-TPI coupled enzymes; GDH-TPI coupled enzyme counterscreen, NADH absorbance; inhibition, % at 4.8 µM; 1.2% of 360,000 active; AID 588335; in the data active = inhibition above about 30%;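 note: 0% = DMSO wells and 100% = wells lacking the enzyme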
Mtb betalactam: beta-lactam sensitization of Mtb H37Rv. inhibition, % at 25 µM. M. tuberculosis H37Rv growth with meropenem, percent inhibition. AID 434955. 0.27% of 330,000 active; call rule not given here;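 note: growth measured after seven days incubation then overnight dye step; 0% = bacteria only wells and 100% = bacteria with antibiotic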
Rv3671c protease: Rv3671c (M. tuberculosis) protease inhibition; inhibition, % at 5.96 µM; 0.048% of 320,000 active; AID 2606; in the data active = inhibition above about 38%;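 note: extracellular domain of Rv3671c used as enzyme; 0% = enzyme with DMSO and 100% = no enzyme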
Target sequence (P9WHR9 whole entry, looked up, the tested form may be a part): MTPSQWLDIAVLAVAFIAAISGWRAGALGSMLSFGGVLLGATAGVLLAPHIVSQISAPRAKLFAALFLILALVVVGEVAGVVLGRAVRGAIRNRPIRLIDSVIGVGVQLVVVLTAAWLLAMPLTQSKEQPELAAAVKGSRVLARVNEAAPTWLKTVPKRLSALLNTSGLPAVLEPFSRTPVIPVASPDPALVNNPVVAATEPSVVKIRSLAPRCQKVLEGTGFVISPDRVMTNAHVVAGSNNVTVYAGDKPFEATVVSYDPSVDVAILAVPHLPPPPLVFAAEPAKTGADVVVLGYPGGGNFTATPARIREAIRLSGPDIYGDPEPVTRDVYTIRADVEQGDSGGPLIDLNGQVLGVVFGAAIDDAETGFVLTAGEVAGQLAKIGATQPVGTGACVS
FBA Mtb inh: Mtb fructose-bisphosphate aldolase inhibition; purified M. tuberculosis FBA, fluorescence read-out; inhibition, % at 1 µM; 2.3% of 360,000 active; AID 588726;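 note: 0% = vehicle and 100% = reference inhibitor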
Mtb FBA confirm: Mtb FBA inhibition, confirmed. shares compounds with FBA Mtb inh. purified M. tuberculosis FBA, fluorescence read-out. inhibition, % at 1 µM. 78% of 5,600 active. AID 651616;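 note: 0% = vehicle wells and 100% = reference inhibitor wells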
GDH-TPI counter-2: counter-screen for M. tuberculosis FBA inhibitors: GDH-TPI coupled enzyme inhibition. 81% of 5,600 active. GDH-TPI coupled enzyme counterscreen, fluorescence. shares compounds with FBA Mtb inh. inhibition, % at 1 µM; in the data active = inhibition above about 10%
The depositor's hits bear a star. This is a sample that favours compounds with a hit; in the whole collection about 3.5% have one here. Cut-off read from the data, not from the text of the source, unless noted: active = inhibition above about 27%; inactive = the rest.

Results for COC(=O)Nc1nnc(-c2ccncc2)s1 ?
Mtb UGM inh: -0.6; GDH-TPI counter-1: 18.7; Mtb betalactam: -2.7; Rv3671c protease: -3.3; FBA Mtb inh: 107.8*; Mtb FBA confirm: 58.8*; GDH-TPI counter-2: 56.4*

Results for CCOC(=O)C1C(c2ccc([N+](=O)[O-])cc2)C2C(=O)NN=C2CC1(C)O (stereo not given) ?
Mtb UGM inh: 0.3; GDH-TPI counter-1: 4.4; Mtb betalactam: -9.9; Rv3671c protease: 1.2; FBA Mtb inh: 1.0

What do the screens show for `O=C(Nc1ccc(NC(=O)c2ccccc2O)cc1)Nc1ccc(F)cc1F`?
Mtb UGM inh: -0.3; GDH-TPI counter-1: 16.1; Mtb betalactam: -4.7; Rv3671c protease: -27.0; FBA Mtb inh: 34.4*; Mtb FBA confirm: 53.2*; GDH-TPI counter-2: 51.1*

Results for CCCCNC(=S)N/N=C/c1ccc(OCC(=O)Nc2c(C)cc(C)cc2C)c(OC)c1 ?
Mtb UGM inh: 0.8; GDH-TPI counter-1: 6.3; Mtb betalactam: 25.9; Rv3671c protease: 5.2; FBA Mtb inh: 1.9

What do the screens show for `Cn1c(=O)c2nc(-c3ccccc3)c(-c3ccccc3)nc2n(C)c1=O`?
Mtb UGM inh: 1.6; GDH-TPI counter-1: 13.2; Mtb betalactam: 1.3; Rv3671c protease: -5.5; FBA Mtb inh: 44.2*; Mtb FBA confirm: 81.0*; GDH-TPI counter-2: 77.8*

Results for CCCCn1c(N)c(N(CC(C)C)C(=O)CSc2n[nH]c(-c3ccc(C)cc3)n2)c(=O)[nH]c1=O ?
Mtb UGM inh: -1.3; GDH-TPI counter-1: 13.8; Mtb betalactam: 0.0; Rv3671c protease: 3.3; FBA Mtb inh: 67.1*; Mtb FBA confirm: 69.5*; GDH-TPI counter-2: 44.3*

Results for CCC1=C(OC(=O)N(CC)CC)N2C(=O)OC(=NCCc3c[nH]c4ccccc34)[C@]2(Cc2ccccc2)[C@H]2C1=CC[C@H]1C(=O)N(CC)C(=O)[C@H]12 ?
Mtb UGM inh: 5.0; GDH-TPI counter-1: -3.5; Mtb betalactam: 1.6; Rv3671c protease: -10.7; FBA Mtb inh: 2.8

Results for Cc1ccc(NC(=O)C2=CC=CN3CCS(=O)(=O)N=C23)cc1 ?
Mtb UGM inh: -2.1; GDH-TPI counter-1: 8.1; Mtb betalactam: -1.7; Rv3671c protease: 0.3; FBA Mtb inh: 1.7

What do the screens show for `CC1(C)CC(=O)c2cc(OCC(=O)NCc3cccnc3)ccc2O1`?
Mtb UGM inh: -1.5; GDH-TPI counter-1: -0.9; Mtb betalactam: -8.5; Rv3671c protease: -5.9; FBA Mtb inh: 62.0*; Mtb FBA confirm: -3.5; GDH-TPI counter-2: -6.3

Results for O=C1CCCC2=C1C(c1ccco1)Nc1ccc3ccccc3c12 (stereo not given) ?
Mtb UGM inh: -0.6; GDH-TPI counter-1: 22.5; Mtb betalactam: 5.4; Rv3671c protease: 7.4; FBA Mtb inh: 95.1*; Mtb FBA confirm: 109.9*; GDH-TPI counter-2: 76.5*

How did COCC(=O)N(C)[C@H]1C[C@H]2c3[nH]c4ccccc4c3CCN2C(=O)[C@H]1[C@H](C)O do in these assays?
GDH-TPI counter-1: -3.1; FBA Mtb inh: 12.1

Results for Cc1cc(N/N=C/c2ccco2)c2ccccc2n1 ?
Mtb UGM inh: -0.7; GDH-TPI counter-1: -2.0; Mtb betalactam: 4.6; Rv3671c protease: -0.8; FBA Mtb inh: 8.7

Results for Cc1cc(C)cc(N2CC(O)=C(c3nc4ccccc4c(=O)[nH]3)C2=N)c1 ?
Mtb UGM inh: -1.5; GDH-TPI counter-1: 5.7; Mtb betalactam: -5.0; Rv3671c protease: -1.4; FBA Mtb inh: 34.3*; Mtb FBA confirm: 2.6; GDH-TPI counter-2: 0.3

What do the screens show for `COc1ccc2nc(NN=C(C)c3ccccn3)cc(C)c2c1`?
GDH-TPI counter-1: 27.1; FBA Mtb inh: 7.4

What do the screens show for `COc1cccc(C(=O)N2CCN(c3ccc(N4CCOCC4)nn3)CC2)c1`?
GDH-TPI counter-1: -4.3; Mtb betalactam: -3.1; Rv3671c protease: -9.4; FBA Mtb inh: 28.6*; Mtb FBA confirm: 0.5; GDH-TPI counter-2: 0.1

Results for COc1ccc(C2Nc3ccccc3C(=O)N2Cc2ccco2)cc1COc1ccc(NC(C)=O)cc1 (stereo not given) ?
Mtb UGM inh: 2.4; GDH-TPI counter-1: 12.2; Mtb betalactam: -6.3; Rv3671c protease: -6.4; FBA Mtb inh: 40.6*; Mtb FBA confirm: 3.4; GDH-TPI counter-2: -4.2

How did CCc1nc2ccc(C(=O)Nc3ccc(OC)c(OC)c3)cn2c1N(C)Cc1cccs1 do in these assays?
GDH-TPI counter-1: 7.1; FBA Mtb inh: -0.6

Source: PubChem
